Assay outcomes (PubChem)
This is a sample that favours compounds with a hit; in the whole collection about 18% have one here.
LDHA block: blocks human lactate dehydrogenase A; P00338; activity change, % (values are at about 110 or 230 µM); purified LDHA, NADH/diaphorase-resazurin fluorescence; stronger effect = lower value; 480,000 compounds, 0.15% hits; in the data active = activity change below about -30%; inconclusive = mostly about -25% to -30%;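 also: plate controls were DMSO wells for no effect and wells without enzyme for full effect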
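Resorufin fluorescence (ex540/em590), read at 0 and 20 min after diaphorase/resazurin addition, reports the NADH left after a 5 min room-temperature reaction of 2 nM human LDH5 with 0.06 mM NADH and 0.2 mM pyruvate.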
TDP1 cell noCPT: qHTS for Inhibitors of human tyrosyl-DNA phosphodiesterase 1 (TDP1): qHTS in cells in absence of CPT. DT40 Tdp1-/- hTDP1 cells, no CPT, ATP luminescence, 48 h. Potency, µM (titrated, usually from 46.2 µM), for the others: top-dose activity change, negative = growth inhibition, usual class: inhibitors. 420,000 compounds, 15% hits. AID 686978, 2013; also: potency is read from the fitted curve at half-maximal effect; nearly all actives have a fitted effect of over 55% in size
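Growth of hTDP1-complemented DT40 Tdp1-knockout cells is measured by ATP luminescence after at least 48 hr compound exposure at 37 °C, with DMSO substituting for the 20 nM CPT used in the parallel screen.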
RORgamma inh: ROR gamma (mouse) transcription inhibition | Drosophila S2 Gal4-RORgamma UAS-luciferase reporter, 20 h | Potency, µM (series often up to 53.6 µM), for inactives: top-dose activity change, negative = inhibition, hits mostly inhibitors | P51450 | 310,000 compounds, 5.4% hits; also: potency is read from the fitted curve at half-maximal effect; nearly all actives have a fitted effect of over 60% in size
Target sequence (P51450 whole entry, looked up, the tested form may be a part): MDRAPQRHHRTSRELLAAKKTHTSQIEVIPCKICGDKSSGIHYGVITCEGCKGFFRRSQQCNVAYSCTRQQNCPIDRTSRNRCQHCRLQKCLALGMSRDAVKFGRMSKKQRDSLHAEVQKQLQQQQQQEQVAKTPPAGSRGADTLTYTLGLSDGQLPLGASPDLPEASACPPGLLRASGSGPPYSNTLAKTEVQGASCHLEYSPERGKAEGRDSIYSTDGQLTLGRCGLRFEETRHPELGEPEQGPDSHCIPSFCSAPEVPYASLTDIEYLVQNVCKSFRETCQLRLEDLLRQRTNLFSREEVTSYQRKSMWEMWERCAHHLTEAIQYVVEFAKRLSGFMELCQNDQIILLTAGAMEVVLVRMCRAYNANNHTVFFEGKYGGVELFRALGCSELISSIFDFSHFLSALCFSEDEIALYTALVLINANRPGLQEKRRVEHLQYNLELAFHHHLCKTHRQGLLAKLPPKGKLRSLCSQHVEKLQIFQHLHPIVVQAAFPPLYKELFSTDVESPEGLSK
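Using a luciferase readout, inhibitors were identified by reduced reporter activity in Drosophila cells coexpressing a copper-inducible Gal4–ROR gamma fusion and UAS-driven Photinus luciferase, incubated 20 hr after 700 uM copper sulfate.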
IL-1B inflam inh: blocks inflammasome-driven IL-1 beta release; activity change, % at 57.5 µM; AID 743279; THP-1 LPS/ATP IL-1B secretion, AlphaLISA, 16 h; stronger effect = lower value; 360,000 compounds, 4.7% hits; in the data active = activity change below about -50%; inconclusive = mostly about -30% to -49%
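Secreted IL-1B measured by AlphaLISA bead assay after 16 h compound exposure of THP-1 cells; compounds (final up to 57.5 uM) added 1 h before LPS (250 ng/mL) and ATP (1.25 mM) stimulation; lower signal means less secretion.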
DT40 TDP1 CPT: DT40-hTDP1 cell growth loss with CPT; chicken DT40 Tdp1-/-;hTDP1 cells + 20 nM CPT, ATP luminescence, 48 h; Potency, µM (series often up to 46.2 µM), for the others: at the top dose activity change, negative = growth inhibition, actives largely listed as inhibitors; 420,000 compounds, 12% hits; AID 686979; also: potency is read from the fitted curve at half-maximal effect; nearly all actives have a fitted effect of over 55% in size
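Chicken DT40 Tdp1-/- cells complemented with human TDP1, 400 cells/well, exposed to compounds plus 20 nM camptothecin for at least 48 h at 37 C; viability read as ATP content by CellTiter-Glo luminescence.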
Gal4-VP16 FLuc: Gal4-VP16 reporter inhibition counter-screen | Drosophila S2 Gal4-VP16 UAS-luciferase, luminescence, 20 h | 310,000 compounds, 3.5% hits | Potency, µM (titrated, usually from 53.6 µM), for inactives: at the top dose activity, negative = inhibition, most hits filed as inhibitors;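 also: Gal4-VP16 expression switched on by copper sulfate through the metallothionein promoter; potency is read from the fitted curve at half-maximal effect; nearly all actives have a fitted effect of over 50% in size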
* marks the source's active call; other numbers are inactive results; ? = inconclusive; / = no result given. Unless noted, calls follow the shape of the dose curve; as a rule, active = well fitted curve in the direction sought with a large enough effect; inconclusive = small, poorly fitted or top-dose-only effect, or another doubt; inactive = no such curve, though single readings can be large; an effect the other way counts as inactive or inconclusive. Unless noted, % is scaled to controls: 0 for no effect and ±100 for the full control effect.

SMILES | LDHA block | TDP1 cell noCPT | RORgamma inh | IL-1B inflam inh | DT40 TDP1 CPT | Gal4-VP16 FLuc
Cc1nc(-c2c[nH]c3ccccc23)c(C)s1 | 3 | / | / | / | / | /
O=C(CCCCn1c(=O)[nH]c2ccccc2c1=O)N1CCN(c2cccc(C(F)(F)F)c2)CC1 | -2 | ? | -41% | -27 | 16µM* | ?
CC(C)c1ccccc1NC(=O)CN(c1ccccc1F)S(=O)(=O)c1ccccc1 | 4 | / | / | / | / | /
CC(C)(C)NC(=O)CN1CCN(c2cccc(F)c2C#N)CC1 | -6 | / | / | / | / | /
CCN(CC)c1nc2c(c(=O)n(C)c(=O)n2C)n1C(C)C | 7 | / | / | / | / | /
Cc1ccc(-c2csc(NC(=O)COC(=O)c3ccc(F)cc3Cl)n2)cc1 | -6 | / | / | / | / | /
CCOC(=O)C1CCN(C(=O)c2ccc(OCC(=O)Nc3ccc(OCC)cc3)c(OC)c2)CC1 | -4 | 16µM* | / | -23 | 21µM* | /
O=C(NC1CCN(Cc2ccccc2)CC1)C(F)(F)F | 4 | / | / | / | / | /
CS(=O)(=O)Nc1cccc(NC(=O)c2cccc3c(-c4ccc(F)c(F)c4)coc23)c1 | -6 | ? | / | ? | 15µM* | /
Cn1ccnc1SCC(=O)Nc1cccc2ccccc12 | -4 | -5% | -1% | 6 | -27% | 7%
CC(C)CC(NC(=O)C(NC(=O)C(Cc1ccc(OCc2ccccc2)cc1)NC(=O)OC(C)(C)C)C(C)C)C(N)=O (stereo not drawn) | -2 | 16µM* | ? | 22 | ? | 13µM*
Cc1c(C(=O)NC2CC2)oc2ccc(S(=O)(=O)N3CCCCCC3)cc12 | -8 | ? | -13% | 7 | ? | 4%
N#C/C(=C/c1ccccc1OCc1ccccc1)c1cccc(F)c1 | 6 | / | / | / | / | /
CCCCn1c(CNC(=O)C(C)(C)C)nc2ccccc21 | -2 | ? | 13µM* | 9 | -6% | ?
COC(=O)COc1ccc(/C=N/NS(=O)(=O)c2ccccc2)cc1 | -3 | -13% | -13% | -92* | 1% | 0%
COc1ccc2c(=O)c(OC)c(-c3ccccc3)oc2c1 | / | 7.3µM* | 34% | / | ? | 0%
O=C1CCSC2(C(=O)N(Cc3ccccc3)c3ccccc32)N1c1ccccc1 (stereo not drawn) | -1 | 15µM* | / | / | 9.2µM* | /
COc1cnc(-c2ccccn2)nc1Oc1cccc(C(F)(F)F)c1 | / | / | 6.3µM* | / | / | 11µM*
Cc1c(C)c2cccnc2c2ncccc12 | 6 | 1.5µM* | / | -4 | 1.8µM* | /
CC[C@@H]1CCCCc2ccccc2[C@@H](C(=O)C[C@@H](O)CC(C)=O)OC1=O | 0 | -19% | / | -8 | -14% | /
CCOC(=O)CSc1n[nH]c(-c2cccnc2)n1 | -9 | -16% | 0% | -81* | 6% | 3%
Cc1cc(C(=O)N2CCCC(C(=O)c3ccc4ccccc4c3)C2)n(C)n1 (stereo not drawn) | -1 | 21µM* | 43% | 19 | ? | 4%
O=C(Nc1nnc2n1CCS2)c1ccccc1 | 8 | ? | / | / | ? | /
COc1cc(SC)ccc1C(=O)NCCOc1ccc(F)cc1 | -3 | 16µM* | ? | -7 | ? | 1%
c1ccc(-c2onc(-c3ccco3)c2-c2ccc3[nH]ccc3c2)cc1 | 0 | ? | 34% | -11 | 7.9µM* | -24%
SMILES | LDHA block | TDP1 cell noCPT | RORgamma inh | IL-1B inflam inh | DT40 TDP1 CPT | Gal4-VP16 FLuc
COc1cc(C2C3=C(CCCC3=O)Nc3c(C#N)cnn32)ccc1O (stereo not drawn) | -4 | / | / | / | / | /
COc1ccc(CCNc2oc(-c3ccccc3OC)nc2C#N)cc1OC | 2 | 18µM* | 10% | -11 | ? | -4%
COc1ccccc1N1CCN(C(=O)c2c(C)cc(=O)oc2C)CC1 | -8 | 4% | -9% | 0 | 2% | 5%
COc1ccccc1Cc1nc2ccccc2nc1SCC(=O)N1CCC(C)CC1 | 1 | 9.2µM* | / | / | 16µM* | /
c1nc(NCC2CCCO2)c2[nH]cnc2n1 (stereo not drawn) | -9 | -14% | / | -8 | -16% | /
CCC(CC)C(=O)Nc1ccccc1SCc1cc(=O)n2ccsc2n1 | -2 | / | / | / | / | /
COc1ccc2oc(C(=O)NCCc3ccccc3)c(C)c2c1 | -12 | ? | / | -27 | 0% | /
Cc1cc(C)n(-c2cccc(C(=O)NCC3Cc4cccc(-c5cccnc5)c4O3)c2)n1 (stereo not drawn) | / | 15µM* | / | / | ? | /
COc1ccccc1N1CCN(C(=O)CNS(=O)(=O)c2ccc(Br)s2)CC1 | -2 | ? | -5% | -5 | ? | -8%
Cc1cc(C)c(N(Cc2ccccc2)S(=O)(=O)c2ccc(OCCNC(=O)c3cc4ccccc4o3)cc2)c(C(=O)NO)c1 | / | / | 10µM* | / | / | ?
CCOc1ccccc1/C=C(/NC(=O)c1ccccc1)C(=O)NC(C)c1ccccc1 (stereo not drawn) | -4 | ? | 14% | -24 | 23µM* | 4%
O=C(NCC(c1cccs1)N1CCCCC1)c1cc(=O)c2ccc(Br)cc2o1 (stereo not drawn) | -2 | / | / | / | / | /
CCCCN1C(=O)C(O)(CC(=O)c2c(C)n[nH]c2C)c2cc(Br)ccc21 (stereo not drawn) | -13 | -20% | 13% | 6 | 3% | -3%
CC(=O)Nc1cc(-c2ccc(C(=O)N3CCOCC3)cc2)cn2c(-c3cccc(C(F)(F)F)c3)cnc12 | 0 | 15µM* | / | 0 | ? | /
O=S(=O)(c1ccccc1)N1CCCC1c1nc2ccccc2[nH]1 (stereo not drawn) | 2 | / | / | / | / | /
CCCC1CCC(=NNC(=S)NCc2ccccc2)CC1 (stereo not drawn) | 2 | / | / | / | / | /
CCCCNC(=S)N/N=C/C=C(/C)CCC=C(C)C | 5 | / | / | / | / | /
CCc1cc(C(=O)Cc2cnn(-c3ccccc3)c2)c(O)cc1O | -3 | -20% | ? | 5 | -20% | ?
COc1ccc2nc(C)c(C(=O)NC3CCS(=O)(=O)C3)cc2c1 (stereo not drawn) | 1 | / | / | / | / | /
COc1ccccc1NC(=O)c1cc(S(=O)(=O)N2CCc3ccccc32)ccc1F | 0 | ? | -21% | 19 | 18µM* | 2%
CCCN1C(=O)/C(=N\OCC(=O)Nc2ccc(C(C)C)cc2)c2ccccc21 | -3 | ? | 36% | ? | -15% | -6%
CCOC(=O)CN1C(c2ccccc2O)Nc2ccc(Br)cc2C1c1ccccc1 (stereo not drawn) | 1 | ? | -95% | 17 | -3% | 7.1µM*
C=CCNC(=O)NC(=O)CN(C)CCCOc1ccccc1 | 10 | / | / | / | / | /
O=c1c(-c2cc(F)cc(F)c2)nc2cnc(N3CCNCC3)nc2n1Cc1ccc(F)cc1 | / | ? | 3.2µM* | / | ? | 4.5µM*
